Source: PubChem BioAssay AID652257 (The Scripps Research Institute Molecular Screening Center, 2013)
The whole screen tested about 370,000 compounds, of which about 4,800 (1.3%) were called active. Only a selection was taken, and actives are over-represented in it overall. A number with no mark means an inactive call.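 How the source made its calls: active means inhibition above about 21% made by adding two undisclosed values (limit read from the data); inactive means the rest.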

What follows are molecules tested against Protein arginine N-methyltransferase 1 (Homo sapiens) (UniProt Q99873) (assay: PRMT1 methyltransferase inhibitors, primary screen, biochemical, fluorescence polarization (AID 652257)). Settings: recombinant PRMT1, activity-based probe fluorescence polarization; at 2.79 µM; hits give high values.
Sequence of Protein arginine N-methyltransferase 1 (Homo sapiens) (Q99873 whole entry, looked up): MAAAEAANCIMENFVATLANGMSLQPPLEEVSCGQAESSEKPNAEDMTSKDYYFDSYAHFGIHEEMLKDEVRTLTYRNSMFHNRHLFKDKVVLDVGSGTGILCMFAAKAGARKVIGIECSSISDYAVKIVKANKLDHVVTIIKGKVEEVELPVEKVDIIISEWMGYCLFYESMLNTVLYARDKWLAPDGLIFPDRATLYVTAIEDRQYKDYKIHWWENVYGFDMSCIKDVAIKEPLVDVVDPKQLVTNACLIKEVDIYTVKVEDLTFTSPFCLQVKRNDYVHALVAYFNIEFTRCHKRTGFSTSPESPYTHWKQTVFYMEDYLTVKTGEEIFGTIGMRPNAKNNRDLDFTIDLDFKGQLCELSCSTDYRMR

Which inhibition does the source give for O=C(c1ccc(S(=O)(=O)NCc2ccco2)cc1)N1CCN(c2ccccc2)CC1 here?
Its inhibition is -5.34%.

For C[C@@H]1CN([C@@H](C)CO)C(=O)c2cccc(NC(=O)Nc3cccc4ccccc34)c2O[C@H]1CN(C)S(=O)(=O)c1ccccc1F, which inhibition is on record?
The inhibition was -7.41%.

Which inhibition does the source give for NC(=O)c1sc2nc3c(c(-c4ccccc4)c2c1N)CCC3 here?
The inhibition was 21.5% (active).

For COc1ccc(S(=O)(=O)N(C)C[C@@H]2Oc3ccc(NS(=O)(=O)c4cn(C)cn4)cc3C(=O)N([C@@H](C)CO)C[C@@H]2C)cc1, which inhibition is on record?
Its inhibition is 0.38%.

Which inhibition does the source give for CC(C)(C)c1ccc(CSc2nnc(-c3cccs3)o2)cc1 here?
The inhibition was -1.14%.

How did the inhibition turn out when O=C(Nc1ccnn1C1CCN(C/C=C/c2ccc(F)cc2)CC1)C1CCCC1 was run?
Its inhibition is -2.06%.

For CCOC(=O)c1ccc(N2C(=O)CC(Sc3nc(O)c(CC)c(=O)[nH]3)C2=O)cc1 (centres undefined), which inhibition is on record?
The inhibition was -0.27%.

How did the inhibition turn out when COC1=CC(=O)OC(c2ccc(OC)cc2)C1 (centres undefined) was run?
Its inhibition is -1.99%.

COc1cc2c(=O)n(C)c3ccccc3c2cc1OC was tested. Which inhibition did it give?
The inhibition was 0.5%.

Which inhibition does the source give for O=C(CSc1n[nH]c(-c2cccnc2)n1)Nc1ccnc2ccccc12 here?
Its inhibition is -1.69%.

With CCC(=O)N1c2ccc(S(=O)(=O)NCc3ccco3)cc2CC1C (centres undefined) as the molecule, how does the inhibition read?
Its inhibition is 4.05%.

How did the inhibition turn out when C=CCN1[C@@H](Cc2ccccc2)COc2cccc(N3CCSCC3)c2S1(=O)=O was run?
The inhibition was 2.18%.

For O=S(=O)(NC1CC1)c1ccc(F)c(F)c1, which inhibition is on record?
Its inhibition is 0.17%.

CN(C)C(=O)CCc1ccc2c3c([nH]c2c1)[C@]1(CCc2ccccc2)[C@@H](C(=O)N2CCCCC2)C[C@H](CC(=O)NCCC2=CCCCC2)C(=O)N1CC3 was tested. Which inhibition did it give?
Its inhibition is -1.05%.

For COC(=O)c1ccc(Cc2ccccc2)o1, which inhibition is on record?
Its inhibition is -1.95%.

For O=C(NC(=S)Nc1ncccn1)c1ccccc1Br, which inhibition is on record?
The inhibition was 21.4% (active).

Which inhibition does the source give for COc1ccc(CN(CCN2CCOCC2)C(=O)c2ccc(C)cc2)cc1OC here?
Its inhibition is 2.63%.

For O=S(=O)(NCC1OCCc2ccccc21)c1ccccc1 (centres undefined), which inhibition is on record?
Its inhibition is 1.74%.

How did the inhibition turn out when Clc1cccc(-c2nc3nc4ccccc4nc3n2Cc2ccco2)c1 was run?
Its inhibition is 34.2% (active).

How did the inhibition turn out when COc1cccc(CNC(=O)CNS(=O)(=O)c2ccc3nc(C)sc3c2)c1OC was run?
The inhibition was -2.5%.

Cc1sc(NC(=O)C2C3CCC(O3)C2C(=O)O)c(C(=O)OC(C)C)c1-c1ccc(Cl)cc1 (centres undefined) was tested. Which inhibition did it give?
The inhibition was 22.5% (active).

For CC1(C)NC(=O)N(CC(=O)Nc2ccc(-c3ccccc3)cc2)C1=O, which inhibition is on record?
Its inhibition is -1.42%.

With CC1CCCCC1NC(=O)COC(=O)Cc1ccc(Br)cc1 (centres undefined) as the molecule, how does the inhibition read?
The inhibition was -4.22%.

Which inhibition does the source give for O=C(CCS(=O)(=O)c1ccccc1)Nc1ccc(Cl)c(Cl)c1 here?
The inhibition was 1.21%.

Which inhibition does the source give for Cc1nc2ccc(C(=O)N3CCN(C(=O)C(C)(C)C)CC3)cc2n1C1CCCC1 here?
The inhibition was -5.06%.

CCC(C)c1ccc(NC(=S)N2CCCC2)cc1 (centres undefined) was tested. Which inhibition did it give?
The inhibition was 2.33%.

Which inhibition does the source give for Brc1ccccc1C1Nc2cccc3cccc(c23)N1 here?
The inhibition was 39.4% (active).

Which inhibition does the source give for CN(C)S(=O)(=O)c1ccc(Cl)c(NC(=O)COC(=O)CC(NC(N)=O)c2ccc(Cl)cc2)c1 (centres undefined) here?
The inhibition was -6.61%.

With CCCCOC(=O)CNc1nnc(SCC(=O)OCC)[nH]c1=O as the molecule, how does the inhibition read?
The inhibition was 74.3% (active).

Which inhibition does the source give for CC(=NC1CCN(Cc2ccccc2)CC1)c1c(O)[nH]c(=O)[nH]c1=O here?
The inhibition was 1.82%.

How did the inhibition turn out when CCOC(=O)N1CCN(C(c2ccnc3ccccc23)c2nnnn2-c2c(C)cccc2C)CC1 (centres undefined) was run?
The inhibition was -3.34%.

With Cc1ccc(NC(=O)Nc2cc(C)nn2-c2ccccc2)cc1 as the molecule, how does the inhibition read?
Its inhibition is -2.65%.

For CCn1c(=S)sc2c(=O)n(CC(=O)Nc3ccc(OC)cc3)c(C)nc21, which inhibition is on record?
Its inhibition is 0.4%.

C=CCN(C)CC#Cc1ccccc1 was tested. Which inhibition did it give?
The inhibition was -2.36%.

Which inhibition does the source give for O=C(NC(=S)N1CCN(Cc2ccccc2)CC1)c1ccccc1 here?
The inhibition was 0.22%.

With CCOc1ccc(N(CC(=O)NCCc2ccc(F)cc2)S(=O)(=O)c2ccccc2)cc1 as the molecule, how does the inhibition read?
The inhibition was 1.75%.

With NC(=O)c1c(Nc2nc3c(F)cccc3s2)sc2c1CCCC2 as the molecule, how does the inhibition read?
The inhibition was 48.8% (active).

Which inhibition does the source give for CCCn1c(N)c(C(=O)CSc2nnc(-c3cccnc3)n2-c2ccc(C)cc2C)c(=O)[nH]c1=O here?
The inhibition was -1.38%.

Which inhibition does the source give for O=C(NN1C(=O)C2C3C=CC(O3)C2C1=O)c1ccncc1 (centres undefined) here?
The inhibition was 3.88%.

COc1ccc(C#CCNCc2ccc(OC)cc2OC)cc1 was tested. Which inhibition did it give?
Its inhibition is 0.44%.

With CC(=O)N(C1=C(Cl)C(=O)c2ccccc2C1=O)c1ccc(C(=O)O)cc1 as the molecule, how does the inhibition read?
The inhibition was 87.5% (active).

CCCC(C(=O)NCc1ccco1)N(C(=O)CNS(=O)(=O)c1ccccc1)C1CCCC1 (centres undefined) was tested. Which inhibition did it give?
Its inhibition is -1.78%.

How did the inhibition turn out when O=C(Nc1cc(Cl)cc(Cl)c1)OCCN1CCCC12CCC(c1ccccc1)CC2 (centres undefined) was run?
Its inhibition is -4.6%.

For COc1ccc(C(=O)CSc2nnc(-c3cnccn3)n2-c2ccc(C)cc2)cc1, which inhibition is on record?
The inhibition was -1.24%.

How did the inhibition turn out when C=C(C)C1CC23C(=O)C4(C(=O)c5ccccc5)C[C@@]5(C)CCC(CC2C1(C)C)(C4=O)C35OC (some centres undefined) was run?
Its inhibition is 3.86%.

With CC(C)NC(=O)NNc1c(Cl)cncc1Cl as the molecule, how does the inhibition read?
The inhibition was -2.84%.

Which inhibition does the source give for COc1cc(NC(=S)N2CCCC(C)C2)c(OC)cc1Cl (centres undefined) here?
Its inhibition is 40.8% (active).

O=C(Nc1nc(-c2ccco2)c(-c2ccco2)s1)c1ccco1 was tested. Which inhibition did it give?
The inhibition was 51.8% (active).

C=CCSc1nnc(N2C(=O)C(O)=C(C(=O)c3ccco3)C2c2ccc(F)cc2)s1 (centres undefined) was tested. Which inhibition did it give?
Its inhibition is 14.8%.

With O=C(N[C@H](C(=O)N1CCC[C@H]1C(=O)NCCc1ccccc1Cl)c1ccccc1)c1ccccc1 as the molecule, how does the inhibition read?
The inhibition was 4.7%.

For CCCCOCCCNC(=O)C[C@H]1C[C@@]2(C(=O)OC)C(=C[C@H](COCc3ccccc3)O[C@@H]2C)N(Cc2cccc3ccccc23)C1=O, which inhibition is on record?
Its inhibition is -1.04%.

Which inhibition does the source give for COc1cccc(N2C(=O)CC(N3CCN(S(=O)(=O)c4ccccc4)CC3)C2=O)c1 (centres undefined) here?
Its inhibition is 4.31%.

For Cc1ccsc1-c1cc(C(=O)O)c2c(ccc3ccccc32)n1, which inhibition is on record?
Its inhibition is -0.02%.

With Cc1ccc(-c2nn(-c3ccccc3)cc2/C=C2\SC(=S)N(CCCCCC(=O)O)C2=O)o1 as the molecule, how does the inhibition read?
The inhibition was 78.2% (active).
